Bioassay records deposited in PubChem by National Center for Advancing Translational Sciences (NCATS).
DT40 TDP1 no CPT: qHTS for Inhibitors of human tyrosyl-DNA phosphodiesterase 1 (TDP1): qHTS in cells in absence of CPT. DT40 Tdp1-/- hTDP1 cells, no CPT, ATP luminescence, 48 h. 15% of 420,000 active. Potency, µM (series often up to 46.2 µM), usual class: inhibitors. AID 686978, 2013; also: nearly all actives have a fitted effect of over 55% in size
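Growth kinetics read by CellTiter-Glo luminescence after ≥48 hr at 37 °C. Cells: DT40 Tdp1-/- stably carrying human TDP1, 400 per well, compound exposure in the absence of CPT (DMSO vehicle).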
HT1080 IDH1KD tx: kills HT-1080 cells with IDH1 knockdown; AID 686971; HT-1080 IDH1 knockdown viability, ATP luminescence, 48 h; 2% of 360,000 active; Potency, µM (highest dose often 46.1 µM), actives largely listed as cytotoxic
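Luminescent ATP read-out (CellTiter-Glo, 10 min at room temperature) after 48 h compound exposure at 37 °C gave viability of IDH1-knockdown HT-1080 cells. Activity was normalised to DMSO and cell-free wells, then fitted as concentration-response curves.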
HT1080-NT tox: kills 2HG-producing HT-1080-NT fibrosarcoma cells; Potency, µM (titrated, usually from 46.1 µM), actives largely listed as cytotoxic; HT-1080-NT fibrosarcoma viability, CellTiter-Glo ATP luminescence, 48 h; 1.6% of 360,000 active;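 also: NT is the 2HG producing partner of a matched IDH1 knockdown line; nearly all actives have a fitted effect of over 55% in size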
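A 48-hour cytotoxicity screen used HT-1080-NT cells plated 2 hours before compound delivery. ATP-based CellTiter-Glo luminescence measured viability, normalized to DMSO and no-cell controls.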
IL-1B inflam inh: blocks inflammasome-driven IL-1 beta release; THP-1 LPS/ATP IL-1B secretion, AlphaLISA, 16 h; hits give low values; activity change, % at 57.5 µM; 4.7% of 360,000 active; AID 743279; in the data active = activity change below about -50%; inconclusive = mostly about -30% to -49%
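THP-1 cells pretreated 1 hr with compounds (up to 57.5 uM final), then stimulated with LPS (250 ng/mL final) plus ATP (1.25 mM final); secreted IL-1B measured by AlphaLISA after 16 hr, decreased signal indicating inhibition.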
DT40 TDP1 CPT: DT40-hTDP1 cell growth loss with CPT. chicken DT40 Tdp1-/-;hTDP1 cells + 20 nM CPT, ATP luminescence, 48 h. Potency, µM (highest dose often 46.2 µM), usual class: inhibitors. 12% of 420,000 active; also: nearly all actives have a fitted effect of over 55% in size
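Chicken DT40 Tdp1-/- cells complemented with human TDP1, 400 cells/well, exposed to compounds plus 20 nM camptothecin for at least 48 h at 37 C; viability read as ATP content by CellTiter-Glo luminescence.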
Each line names hits and unclear results; the compound was inactive in the other large screens. In the library only some 19% were active in any assay of this set; here they are far more common. Unless noted, calls follow the shape of the dose curve; as a rule, active = well fitted curve in the direction sought with a large enough effect; inconclusive = small, poorly fitted or top-dose-only effect, or another doubt; inactive = no such curve, though single readings can be large; an effect the other way counts as inactive or inconclusive.

Cc1c(C(=O)N/N=C/c2ccncc2)nnn1-c1nonc1N	none
COCc1cccc(-c2csc(C(C)(O)c3cccc(F)c3)n2)c1 (centres undefined)	DT40 TDP1 no CPT inconclusive, HT1080 IDH1KD tx inconclusive, DT40 TDP1 CPT inconclusive
CC(=O)N1CCN(C(=O)c2ccc(NS(=O)(=O)c3ccc4[nH]c(=O)[nH]c4c3)cc2)CC1	none
COc1ccccc1NC(=O)C1=C(C)Nc2nc(SCc3ccccc3)nn2C1c1cccc(O)c1 (centres undefined)	DT40 TDP1 no CPT 23µM, DT40 TDP1 CPT inconclusive (no result: HT1080 IDH1KD tx, HT1080-NT tox, IL-1B inflam inh)
CC(C)Cc1ccc(C(=O)NCCOc2ccccc2)o1	none
Cc1ccc(C(=O)COC(=O)c2cc(=O)[nH]c3ccccc23)cc1C	none
O=C(NCc1ccco1)c1cnn2c1NC(c1ccccc1)CC2C(F)(F)F (centres undefined)	DT40 TDP1 CPT 18µM
O=C(/C=C/c1cccs1)Nc1ccc(Br)cn1	DT40 TDP1 no CPT 0.326µM, HT1080 IDH1KD tx 0.184µM, HT1080-NT tox 0.116µM, DT40 TDP1 CPT 0.259µM
O=C(COc1ccccc1)N1CCN=C1SCc1ccc(F)cc1	IL-1B inflam inh -97
CC(C)CC(C(=O)NCC1CCCO1)N(C(=O)Cn1nnc(-c2ccc(F)cc2)n1)c1cccc(C(F)(F)F)c1 (centres undefined)	DT40 TDP1 CPT inconclusive
N#Cc1ccccc1S(=O)(=O)c1ccccc1C(=O)Nc1ccccc1	none
Cc1cc2c(cc1S(=O)(=O)N(CCN(C)C)Cc1ccco1)OCC(=O)N2	none (no result: HT1080 IDH1KD tx, HT1080-NT tox, IL-1B inflam inh)
CCOc1ccc(C(=O)NCC(=O)N2CCC3(CC2)NCCc2[nH]cnc23)cc1	HT1080 IDH1KD tx inconclusive
C=CCNc1nc(NCc2ccco2)nc(OCC)n1	DT40 TDP1 no CPT inconclusive, DT40 TDP1 CPT 20.6µM
Cc1nc(-c2ccc(C)c(S(=O)(=O)N3CCC(C(=O)NCc4ccc(F)cc4)CC3)c2)no1	DT40 TDP1 no CPT 5.2µM, DT40 TDP1 CPT 2.6µM (no result: HT1080 IDH1KD tx, HT1080-NT tox, IL-1B inflam inh)
Cc1c(NC(=O)COC(=O)Cc2ccc(Cl)cc2)c(=O)n(-c2ccccc2)n1C	none
Cc1ccc(N2C(=O)CC(Sc3nc4ccccc4o3)C2=O)cc1Cl (centres undefined)	DT40 TDP1 no CPT 3.26µM, DT40 TDP1 CPT 4.11µM
Cc1nc(NC(=O)C(C)(C)C)sc1C(=O)Cn1cc(-c2ccc(C(C)(C)C)cc2)nn1	DT40 TDP1 no CPT inconclusive, DT40 TDP1 CPT inconclusive
O=C(NCC1CCCO1)C(c1ccc(F)cc1)N(C(=O)Cn1nnc(-c2ccc(F)cc2)n1)c1cccc(O)c1 (centres undefined)	DT40 TDP1 no CPT 9.2µM, DT40 TDP1 CPT inconclusive
CN1CCN(C(=O)C2CCN(c3ncc(C(F)(F)F)cc3Cl)CC2)CC1	DT40 TDP1 no CPT 20.6µM, DT40 TDP1 CPT inconclusive
CC(C)CCCN1C(Nc2ccccc2)=NC[C@@H]1CC(C)C	DT40 TDP1 no CPT 18µM, DT40 TDP1 CPT inconclusive
CS(=O)(=O)N1CCC(c2noc(-c3ccc(C(F)(F)F)cc3)n2)CC1	DT40 TDP1 no CPT 10.3µM, DT40 TDP1 CPT 9.2µM
COc1ccc(C(=O)N/N=C(\c2ccccc2)c2ccccn2)cc1	DT40 TDP1 no CPT 2.59µM, HT1080 IDH1KD tx inconclusive, HT1080-NT tox inconclusive, DT40 TDP1 CPT 2.91µM
COc1cc(CNc2ccc(C)c(C)c2)cc(OC)c1OC	DT40 TDP1 no CPT 1.3µM, HT1080 IDH1KD tx 4µM, HT1080-NT tox 5µM, DT40 TDP1 CPT 2.1µM
COc1ccc(-c2oc3ccc(N4CCOCC4)cc3c2/C=C/c2ccc(OC)c(OC)c2)cc1	DT40 TDP1 no CPT inconclusive, DT40 TDP1 CPT inconclusive
CCCCCCOc1ccc(-c2ccc(C#N)cn2)cc1	none
Cc1ccc(S(=O)(=O)/N=C(\Sc2ccccc2)c2ccccc2)cc1	DT40 TDP1 no CPT 6.5µM, IL-1B inflam inh -50, DT40 TDP1 CPT 5.8µM
COc1cccc(C2C(C(=O)c3ccc(C)o3)=C(O)C(=O)N2c2cc(C)on2)c1 (centres undefined)	DT40 TDP1 no CPT inconclusive, DT40 TDP1 CPT 23.1µM
